# From PubChem BioAssay (NCATS)
# Records with an inconclusive call do not appear. Values without a mark were called inactive. Active and inactive are the calls of the source. Calls follow the shape of the dose curve; as a rule, active = well fitted curve in the direction sought with a large enough effect; inconclusive = small, poorly fitted or top-dose-only effect, or another doubt; inactive = no such curve, though single readings can be large; an effect the other way counts as inactive or inconclusive.
# Tests used:
# [1] = Quantitative High-Throughput drug screen in 47 multiple myeloma cell lines against the NCATS MIPE library collection: KMS12BM_JCRB cell viability assay (AID 1918971); also: nearly all actives have a fitted effect of over 35% in size
# Procedure, shortened: (§1)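 Viability readout: CellTiter-Glo luminescence following 5 min room-temperature incubation with reagent. Prior exposure: 48 h, 37C, humidified 5% CO2, 500 cells per well.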
# [2] = Quantitative High-Throughput drug screen in 47 multiple myeloma cell lines against the NCATS MIPE library collection: MMM1_PLB cell viability assay (AID 1918976); also: nearly all actives have a fitted effect of over 35% in size
# Procedure, shortened: (§2)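 MIPE 4.0 approved/investigational drugs; 500 cells/well; 48 h 37 °C humidified 5% CO2; CTG luminescence readout; DMSO = 100%, media = 0% viability.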
# [3] = Quantitative High-Throughput drug screen in 47 multiple myeloma cell lines against the NCATS MIPE library collection: MOLP8_DSMZ cell viability assay (AID 1918977); also: nearly all actives have a fitted effect of over 45% in size;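 as to viability (% of control): 100% = DMSO-only wells and 0% = media-only wells without cells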
# Procedure, shortened: as §2
# [4] = Quantitative High-Throughput drug screen in 47 multiple myeloma cell lines against the NCATS MIPE library collection: NCIH929_DSMZ cell viability assay (AID 1918978); also: nearly all actives have a fitted effect of over 35% in size
# Procedure, shortened: as §2
# [5] = Quantitative High-Throughput drug screen in 47 multiple myeloma cell lines against the NCATS MIPE library collection: MM1R_ATCC cell viability assay (AID 1918981); also: nearly all actives have a fitted effect of over 35% in size
# Procedure, shortened: as §2
# [6] = Quantitative High-Throughput drug screen in 47 multiple myeloma cell lines against the NCATS MIPE library collection: KMS28PE_JCRB cell viability assay (AID 1918983); also: nearly all actives have a fitted effect of over 35% in size
# Procedure, shortened: as §2
# [7] = Quantitative High-Throughput drug screen in 47 multiple myeloma cell lines against the NCATS MIPE library collection: OCIMY5_PLB cell viability assay (AID 1918988); also: nearly all actives have a fitted effect of over 65% in size
# Procedure, shortened: as §2
# [8] = Quantitative High-Throughput drug screen in 47 multiple myeloma cell lines against the NCATS MIPE library collection: OPM1_PLB cell viability assay (AID 1918989); also: nearly all actives have a fitted effect of over 40% in size
# Procedure, shortened: as §2
# [9] = Quantitative High-Throughput drug screen in 47 multiple myeloma cell lines against the NCATS MIPE library collection: SKMM1_PLB cell viability assay (AID 1919863); conditions: SKMM1 myeloma viability, CellTiter-Glo ATP, 48 h; viability: active compounds read low; also: nearly all actives have a fitted effect of over 35% in size
# Procedure, shortened: as §2
# [10] = Quantitative High-Throughput drug screen in 47 multiple myeloma cell lines against the NCATS MIPE library collection: U266_ATCC cell viability assay (AID 1919864); also: nearly all actives have a fitted effect of over 35% in size
# Procedure, shortened: as §2
# [11] = Quantitative High-Throughput drug screen in 47 multiple myeloma cell lines against the NCATS MIPE library collection: KMS12PE_JCRB cell viability assay (AID 1918972); also: nearly all actives have a fitted effect of over 30% in size;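 as to viability: 100% = DMSO only wells and 0% = wells with media alone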
# Procedure, shortened: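 Approved and investigational drugs from MIPE 4.0 were added by pin tool to 500 cells per well. After 48 hours at 37C, ATP-based CellTiter-Glo luminescence indicated remaining viability.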
# [12] = Quantitative High-Throughput drug screen in 47 multiple myeloma cell lines against the NCATS MIPE library collection: KMS20_JCRB cell viability assay (AID 1918973); also: nearly all actives have a fitted effect of over 45% in size
# Procedure, shortened: (§3)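 qHTS of the MIPE 4.0 collection: 500 myeloma cells/well, 48 h drug exposure at 37C in 5% CO2, then CellTiter-Glo for 5 min at room temperature before luminescence reading.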
# [13] = Quantitative High-Throughput drug screen in 47 multiple myeloma cell lines against the NCATS MIPE library collection: KMS21BM_JCRB cell viability assay (AID 1918974); conditions: ATP luminescence, 48 h; viability: at 45.8 µM (top of the series)
# Procedure, shortened: as §3
# [14] = Quantitative High-Throughput drug screen in 47 multiple myeloma cell lines against the NCATS MIPE library collection: MM1S_ATCC cell viability assay (AID 1918980); also: nearly all actives have a fitted effect of over 45% in size
# Procedure, shortened: as §2
# [15] = Quantitative High-Throughput drug screen in 47 multiple myeloma cell lines against the NCATS MIPE library collection: KMS34_JCRB cell viability assay (AID 1918985); also: nearly all actives have a fitted effect of over 40% in size
# Procedure, shortened: as §2
# [16] = Quantitative High-Throughput drug screen in 47 multiple myeloma cell lines against the NCATS MIPE library collection: OCIMY7_PLB cell viability assay (AID 1918987); conditions: OCI-MY7 myeloma viability, CellTiter-Glo ATP, 48 h; viability (% of DMSO): at 45.8 µM (top of the series); also: nearly all actives have a fitted effect of over 65% in size
# Procedure, shortened: as §2
# [17] = Quantitative High-Throughput drug screen in 47 multiple myeloma cell lines against the NCATS MIPE library collection: KMS26_JCRB cell viability assay (AID 1918975); also: nearly all actives have a fitted effect of over 45% in size;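 as to viability (% of DMSO): 100% = DMSO-treated wells and 0% = wells with media only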
# Procedure, shortened: as §1
# [18] = Quantitative High-Throughput drug screen in 47 multiple myeloma cell lines against the NCATS MIPE library collection: OCIMY1_PLB cell viability assay (AID 1918979); also: nearly all actives have a fitted effect of over 35% in size;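 as to viability: 100% = DMSO-only wells and 0% = cell-free media-only wells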
# Procedure, shortened: as §2
# [19] = Quantitative High-Throughput drug screen in 47 multiple myeloma cell lines against the NCATS MIPE library collection: L363_DSMZ cell viability assay (AID 1918984); conditions: L363 myeloma viability, CellTiter-Glo ATP luminescence, 48 h; viability (% of control): at 45.8 µM (top of the series); also: nearly all actives have a fitted effect of over 40% in size
# Procedure, shortened: as §2
# [20] = Quantitative High-Throughput drug screen in 47 multiple myeloma cell lines against the NCATS MIPE library collection: LP1_DSMZ cell viability assay (AID 1918982); also: nearly all actives have a fitted effect of over 35% in size
# Procedure, shortened: as §2
# Potency is read from the fitted curve at half-maximal effect.
compound,measurement,setting,value
CN(C)c1ccccc1CN1CCCN(Cc2ccccc2N(C)C)C1c1ccncc1,Potency,[1],16.6 µM (active)
same,Potency,[2],16.6 µM (active)
same,Potency,[3],18.7 µM (active)
same,Potency,[4],14.8 µM (active)
same,Potency,[5],18.7 µM (active)
same,Potency,[6],23.5 µM (active)
same,Potency,[7],20.9 µM (active)
same,Potency,[8],20.9 µM (active)
same,Potency,[9],20.9 µM (active)
same,Potency,[10],14.8 µM (active)
c1cc(OCCN2CCCCC2)cc(-c2n[nH]c3ccc(-c4ncn[nH]4)cc23)c1,Potency,[11],23.5 µM (active)
same,Potency,[12],18.7 µM (active)
same,Potency,[13],3.72 µM (active)
same,Potency,[4],8.33 µM (active)
same,Potency,[14],23.5 µM (active)
same,Potency,[5],26.4 µM (active)
same,Potency,[6],16.6 µM (active)
same,Potency,[15],20.9 µM (active)
same,Potency,[16],5.26 µM (active)
same,Potency,[10],18.7 µM (active)
Cc1cc2c(cc1C1(c3ccc(C(=O)O)cn3)CC1)C(C)(C)CCC2(C)C,Potency,[1],3.32 µM (active)
same,Potency,[17],14.8 µM (active)
same,Potency,[18],0.0015 µM (active)
same,Potency,[14],inactive
same,Potency,[5],6.62 µM (active)
same,Potency,[19],inactive
same,Potency,[10],inactive
C[C@H]1O[C@@H](n2cc(F)c(=O)[nH]c2=O)[C@H](O)[C@H]1O,Potency,[1],16.6 µM (active)
same,Potency,[4],inactive
same,Potency,[18],inactive
same,Potency,[5],14.8 µM (active)
same,Potency,[6],inactive
same,Potency,[8],11.8 µM (active)
C[C@@H]1[C@H](O)[C@@H](C)C=CC=CC=CC=CC=CC=CC=C[C@H](O[C@@H]2O[C@H](C)[C@H](O)[C@H](N)[C@@H]2O)C[C@@H]2O[C@](O)(C[C@@H](O)C[C@@H](O)[C@H](O)CC[C@@H](O)C[C@@H](O)CC(=O)O[C@H]1C)C[C@H](O)[C@@H]2C(=O)O,Potency,[1],2.09 µM (active)
same,Potency,[4],inactive
same,Potency,[14],0.833 µM (active)
same,Potency,[5],16.6 µM (active)
same,Potency,[6],inactive
same,Potency,[15],11.8 µM (active)
same,Potency,[16],11.8 µM (active)
same,Potency,[7],4.18 µM (active)
same,Potency,[9],5.26 µM (active)
Fc1ccc(C(c2ccc(F)cc2)N2CCN(CC=Cc3ccccc3)CC2)cc1,Potency,[1],inactive
same,Potency,[4],18.7 µM (active)
same,Potency,[18],inactive
same,Potency,[20],16.6 µM (active)
same,Potency,[6],inactive
same,Potency,[19],inactive
same,Potency,[15],inactive
same,Potency,[16],13.2 µM (active)
same,Potency,[7],14.8 µM (active)
same,Potency,[10],inactive
COc1cc([C@@H]2c3cc4c(cc3[C@@H](O[C@@H]3O[C@@H]5CO[C@@H](C)O[C@@H]5[C@H](O)[C@@H]3O)[C@H]3COC(=O)[C@H]23)OCO4)cc(OC)c1O,Potency,[1],1.48 µM (active)
same,Potency,[18],inactive
same,Potency,[14],0.264 µM (active)
same,Potency,[5],0.372 µM (active)
same,Potency,[15],4.18 µM (active)
same,Potency,[7],14.8 µM (active)
same,Potency,[8],14.8 µM (active)
CC1(COc2ccc3c(c2)ncn3-c2ccc3cccc(N4CCC(N)CC4)c3n2)COC1,Potency,[1],11.8 µM (active)
same,Potency,[17],14.8 µM (active)
same,Potency,[2],1.48 µM (active)
same,Potency,[18],1.48 µM (active)
same,Potency,[5],0.526 µM (active)
same,Potency,[20],1.18 µM (active)
same,Potency,[6],0.59 µM (active)
same,Potency,[15],1.05 µM (active)
same,Potency,[16],0.059 µM (active)
same,Potency,[8],0.0235 µM (active)
same,Potency,[9],16.6 µM (active)
same,Potency,[10],0.059 µM (active)
CC(C)N(CCCNC(=O)Nc1ccc(C(C)(C)C)cc1)C[C@H]1O[C@@H](n2cc(Br)c3c(N)ncnc32)[C@H](O)[C@H]1O,Potency,[11],inactive
same,Potency,[12],5.26 µM (active)
same,Potency,[17],26.4 µM (active)
same,Potency,[2],18.7 µM (active)
same,Potency,[3],18.7 µM (active)
same,Potency,[4],23.5 µM (active)
same,Potency,[14],23.5 µM (active)
same,Potency,[5],20.9 µM (active)
same,Potency,[20],23.5 µM (active)
same,Potency,[6],14.8 µM (active)
same,Potency,[15],20.9 µM (active)
same,Potency,[8],23.5 µM (active)
Cc1c(-c2cccc3c(CCCOc4cccc5ccccc45)c(C(=O)O)n(Cc4cccnc4)c23)c(COc2ccc(N3CCN([S+](=O)([O-])N(C)C)CC3)cc2)nn1C,Potency,[1],23.5 µM (active)
same,Potency,[4],3.72 µM (active)
same,Potency,[18],inactive
same,Potency,[14],23.5 µM (active)
same,Potency,[20],18.7 µM (active)
same,Potency,[19],inactive
same,Potency,[9],23.5 µM (active)
COC(=O)N1CCN(Cc2cccc(NC(=O)Nc3ccc(C)nc3)c2F)CC1,Potency,[1],20.9 µM (active)
same,Potency,[3],inactive
same,Potency,[4],inactive
same,Potency,[18],inactive
same,Potency,[20],16.6 µM (active)
same,Potency,[15],inactive
same,Potency,[8],inactive
same,Potency,[10],inactive
CN(C)c1nc(Cc2ccc(NC(=O)c3ccc(C(F)(F)F)cc3)cc2)nc(N(C)C)c1CC(=O)O,Potency,[1],inactive
same,Potency,[17],inactive
same,Potency,[4],inactive
same,Potency,[18],inactive
same,Potency,[14],2.96 µM (active)
same,Potency,[5],9.35 µM (active)
same,Potency,[6],5.26 µM (active)
same,Potency,[16],inactive
same,Potency,[8],inactive
same,viability,[9],127%
FC(F)(F)c1ccc(C=Cc2nc(COc3ccc(CCCCn4ccnn4)cc3)co2)cc1,Potency,[1],0.0526 µM (active)
same,Potency,[17],0.0019 µM (active)
same,Potency,[4],0.0235 µM (active)
same,Potency,[6],0.132 µM (active)
same,Potency,[16],0.132 µM (active)
same,Potency,[7],0.0166 µM (active)
same,Potency,[8],0.187 µM (active)
C[C@@H](O[C@H]1OCCN(Cc2n[nH]c(=O)[nH]2)[C@@H]1c1ccc(F)cc1)c1cc(C(F)(F)F)cc(C(F)(F)F)c1,Potency,[1],18.7 µM (active)
same,Potency,[17],18.7 µM (active)
same,Potency,[20],23.5 µM (active)
same,Potency,[19],4.69 µM (active)
same,Potency,[15],20.9 µM (active)
same,Potency,[7],23.5 µM (active)
same,Potency,[8],23.5 µM (active)
COc1cc2ncn(-c3cc(OCc4ccccc4S(C)(=O)=O)c(C#N)s3)c2cc1OC,Potency,[11],inactive
same,Potency,[12],inactive
same,Potency,[17],inactive
same,Potency,[2],5.9 µM (active)
same,Potency,[4],4.69 µM (active)
same,Potency,[18],inactive
same,Potency,[14],20.9 µM (active)
same,Potency,[5],inactive
same,Potency,[20],inactive
same,Potency,[15],inactive
same,Potency,[8],inactive
COc1cc2nccc(Oc3ccc(NC(=O)Nc4cc(C)on4)c(Cl)c3)c2cc1OC,Potency,[1],23.5 µM (active)
same,Potency,[17],16.6 µM (active)
same,Potency,[2],23.5 µM (active)
same,Potency,[14],6.62 µM (active)
same,Potency,[15],4.18 µM (active)
same,Potency,[7],16.6 µM (active)
same,Potency,[8],20.9 µM (active)
same,Potency,[10],20.9 µM (active)
